Sampled rows, rich in hits. Any-hit rate of the full collection: about 11%.
BAZ2B inh: qHTS Assay for Inhibitors of BAZ2B; AID 504333, 2011; 360,000 compounds, 4.4% hits; AlphaScreen BAZ2B-H3K14Ac peptide displacement; Potency, µM (doses to about 114 µM), without a hit: at the highest dose activity change, negative = inhibition, actives largely listed as inhibitors; further: on the % scale 0 is the no-effect control and ±100 the full control effect; nearly all actives have a fitted effect of over 60% in size
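AlphaScreen displacement: compounds (up to 110uM) incubated 30 min at room temperature with a preformed 50 nM BAZ2B/50 nM biotinylated H3K14Ac peptide complex in PBS pH 7.4 with Tween-20. Donor and acceptor beads at 10 ug/mL final added, 20 min light-protected before reading.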
G9a block: qHTS Assay for Inhibitors of Histone Lysine Methyltransferase G9a | Histone-lysine N-methyltransferase EHMT2 (Homo sapiens), Q96KQ7 | G9a H3K9 monomethylation, AlphaScreen, 2 h | Potency, µM (highest dose often 102 µM), for the others: at the top dose activity, negative = inhibition, usual class: inhibitors | 350,000 compounds, 8.8% hits; further: on the % scale 0 is the no-effect control and ±100 the full control effect; nearly all actives have a fitted effect of over 75% in size
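G9a (20 nM) was preincubated 15 min with compound, then reacted 2 h at room temperature with 500 nM biotin-H3K9 peptide and 20 µM SAM. Monomethyl-H3K9 detected by AlphaScreen using anti-H3K9me1 antibody.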
L3MBTL1 block: qHTS Assay for the Inhibitors of L3MBTL1. AlphaScreen L3MBTL1–H3K9me1 peptide binding. Potency, µM (highest dose often 57.1 µM), inactives show at the highest dose activity, negative = inhibition, hits mostly inhibitors. 230,000 compounds, 0.66% hits. AID 485360, 2010; further: on the % scale 0 is the no-effect control and ±100 the full control effect; nearly all actives have a fitted effect of over 60% in size
Target sequence (Q9Y468 whole entry, looked up): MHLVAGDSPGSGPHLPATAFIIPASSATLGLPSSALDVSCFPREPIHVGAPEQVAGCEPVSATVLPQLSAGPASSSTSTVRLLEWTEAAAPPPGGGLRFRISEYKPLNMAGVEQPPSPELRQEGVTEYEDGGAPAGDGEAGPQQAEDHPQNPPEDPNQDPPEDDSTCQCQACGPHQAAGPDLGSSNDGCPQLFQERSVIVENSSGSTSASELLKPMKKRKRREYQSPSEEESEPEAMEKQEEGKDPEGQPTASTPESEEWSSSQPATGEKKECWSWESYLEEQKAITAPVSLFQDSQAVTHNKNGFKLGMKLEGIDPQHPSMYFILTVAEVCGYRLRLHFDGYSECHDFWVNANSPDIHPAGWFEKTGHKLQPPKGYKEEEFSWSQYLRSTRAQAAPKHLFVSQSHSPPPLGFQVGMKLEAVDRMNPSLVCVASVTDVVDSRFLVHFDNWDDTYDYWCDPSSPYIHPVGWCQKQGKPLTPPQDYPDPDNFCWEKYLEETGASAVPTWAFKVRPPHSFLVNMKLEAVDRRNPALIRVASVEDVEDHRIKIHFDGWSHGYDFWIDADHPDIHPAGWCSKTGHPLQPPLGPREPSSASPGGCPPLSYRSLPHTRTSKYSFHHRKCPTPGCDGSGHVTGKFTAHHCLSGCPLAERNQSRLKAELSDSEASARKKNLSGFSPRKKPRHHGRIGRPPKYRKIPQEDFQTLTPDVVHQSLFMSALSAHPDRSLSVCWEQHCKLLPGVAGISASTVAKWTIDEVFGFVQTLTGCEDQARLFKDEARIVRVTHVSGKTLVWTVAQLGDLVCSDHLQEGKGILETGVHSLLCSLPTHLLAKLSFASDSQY
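Displacement of a biotinylated histone H3(1-15) peptide monomethylated at Lys9 (75 nM) from L3MBTL1 (50 nM) was measured by AlphaScreen after a 30 min room-temperature compound incubation; cefsulodin titration served as intraplate control.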
JMJD2A Tudor inh: qHTS Assay for Inhibitors of JMJD2A-Tudor Domain; AlphaScreen JMJD2A-Tudor / H3K4me3 peptide binding; Lysine-specific demethylase 4A (Homo sapiens), O75164; 390,000 compounds, 4.4% hits; AID 504339, 2011; Potency, µM (doses to about 114 µM), for the others: top-dose activity change, negative = inhibition, most hits filed as inhibitors; further: on the % scale 0 is the no-effect control and ±100 the full control effect; nearly all actives have a fitted effect of over 50% in size
HP1b binding inh: HTS for Inhibitors of HP1-beta Chromodomain Interactions with Methylated Histone Tails | Potency, µM (top dose mostly 114 µM), inactives show at the top dose activity change, negative = inhibition, usual class: inhibitors | 390,000 compounds, 0.56% hits | Chromobox protein homolog 1 (Homo sapiens), P83916 | AlphaScreen HP1-beta / biotin-H3K9me3 peptide binding; further: nearly all actives have a fitted effect of over 70% in size
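Compound inhibition of the preformed complex between 50 nM HP1-beta and 50 nM biotinylated H3K9me3 peptide was read by AlphaScreen. Buffer was PBS pH 7.4 with 0.01% Tween-20. Incubations ran 30 min at room temperature, with 10 ug/mL donor/acceptor beads.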
Starred values were filed as active, the others as inactive; ? = inconclusive; . = no result given; ! = not active in a repeat; [ ] = remark or other dose. The call rests on the fitted dose curve; in most records, active means well fitted inhibition curve with a large enough effect; inconclusive means small, poorly fitted or top-dose-only effect; inactive means no such curve, though single readings can be large or run the other way. Potency means the concentration at half of the fitted maximal effect.

SMILES	BAZ2B inh	G9a block	L3MBTL1 block	JMJD2A Tudor inh	HP1b binding inh
Fc1ccc(-[n+]2nc(Nc3ccccc3)sc2-c2c(Cl)cccc2Cl)cc1	40µM*	.	?	35µM*	?
O=C(COc1ccccc1F)N1N=C(c2cccs2)CC1c1ccco1 (stereo not given)	?	50µM*	-28%	14µM*	-24%
COc1ccc(C(=O)N2C(=S)NC(=O)/C2=C\c2ccc(C)cc2)cc1	50µM*	-1%[59 µM]	-22%	50µM*	-23%
O=C(NN1CCOCC1)c1sc2cccc(F)c2c1Cl	-21%	28µM*	-6%	-30%	13%
C[n+]1c(-c2ccccc2)cc2c(=Cc3ccc([N+](=O)[O-])cc3)c3ccccc3n21	.	.	.	45µM*	?
Cc1ccc(Cl)cc1-n1ncc2c(N3CCN(Cc4ccccc4)CC3)ncnc21	-6%	5%[59 µM]	.	-22%	42%
Cc1ccc(/C=C2\Oc3c(ccc(O)c3CN3CCN(C)CC3)C2=O)cc1	2%	-3%	.	-6%	27%
COc1ccc(NC(=O)Nc2nnc(N3CCCCCC3)s2)c(OC)c1	-27%	?	.	-2%	49%
O=C(Nc1ccccc1C(F)(F)F)C1CCN(c2nnc(-n3cccc3)s2)CC1	33%[57.1 µM]	-3%[59 µM]	.	-7%	56%
Cc1cc2c(s1)c1cnn(Cc3c(Cl)ccc(C)c3F)c(=O)c1n2C	.	.	.	-27%	.
CN(C)S(=O)(=O)c1ccc(SCC(=O)Nc2cccc(S(=O)(=O)N3CCCC3)c2)nc1	.	.	.	-17%	32%
CCOc1ccc(CN(C)CC(=O)Nc2ccc3c(c2)CCC3)cc1OC	-17%	0%	-5%	-17%[57.1 µM]	8%
O=C1C(=O)N(Cc2cccnc2)C(c2cccc(F)c2)/C1=C(/O)c1ccc2c(c1)OCO2 (stereo not given)	3%	?	.	-8%	42%
CN(C)CCSc1nnc(-c2ccccc2)o1	11%	40µM*	-3%	-1%[57.1 µM]	-6%
COc1ccc(OC)c(-c2cc(C(=O)N/N=C(\C)c3cccnc3)c3ccccc3n2)c1	-12%	.	.	-21%	30%
O=C(O)CCCCCn1c(O)c(C=C2N=c3ccccc3=N2)sc1=S	50µM*	8.9µM*	-6%	-32%	-2%
COc1ccc(-n2c(=S)[nH]c3[nH]ncc3c2=O)cc1	?	.	5%	?	37%
COc1cc(OC)c(NC(=O)C2=C(C)C(=O)OC23CCCCCC3)cc1Cl	-20%	-7%[59 µM]	.	-21%	9%
COc1ccc(NC(=O)C2CCC(CNS(=O)(=O)c3ccc4c(c3)C(C)(C)C(=O)N4C)CC2)cc1 (stereo not given)	-4%	1%[59 µM]	.	-1%	28%
COc1ccc(NC(=O)N2CCCC3(CCN(C(=O)c4cnccn4)CC3)C2)cc1	.	-3%[12.7 µM]	.	.	.
O=C(CN1CCCc2ccccc21)NC(=O)NCc1ccccc1	2%	-5%[12.7 µM]	.	-13%	21%
CC1=C(C(=O)Nc2ccc(C)cc2C)C(c2cc(Br)ccc2F)n2ncc(C(=O)Nc3ccc(C)cc3)c2N1 (stereo not given)	8%[57.1 µM]	-6%[59 µM]	.	8%	21%
O=C(c1ccc(-c2ccccc2Cl)o1)N1CCCCCCC1	.	.	.	116%	?
CCOc1cc(C(c2c(C)[nH][nH]c2=O)c2c(C)[nH][nH]c2=O)ccc1OC(=O)c1cccc([N+](=O)[O-])c1	-36%	3.5µM*	.	?	-14%
CCOc1ccc(C(=O)c2cn(Cc3ccc(OC)cc3)c3cc(OC)c(OC)cc3c2=O)cc1	-1%	0%[59 µM]	.	-26%	42%
SMILES	BAZ2B inh	G9a block	L3MBTL1 block	JMJD2A Tudor inh	HP1b binding inh
O=C1/C(=C\c2cccc(O)c2O)SC(=S)N1Cc1ccccc1	20µM*	4.5µM*	-9%	13µM*	?
CC(C)(C)n1nnnc1C(c1ccncc1)N1CCN(c2ccc(O)cc2)CC1 (stereo not given)	-10%	?	.	45µM*	?
O=C(O)C1CCCCC1C(=O)Nc1nc(-c2ccc(Cl)s2)cs1 (stereo not given)	56µM*	45µM*	-2%	?	23%
NC(=O)CSc1nnc(Cc2ccc3c(c2)OCO3)o1	-15%	25%	-4%	-1%	60%
COc1cc2[nH]c(=S)n(NC(=O)c3ccccc3)c(=O)c2cc1OC	?	?	.	89µM*	19%
OCCN(Cc1ccccc1)Cc1ccccc1F	25µM*	2.5µM*	31%[11.4 µM]	1.8µM*	45µM*
COc1ccc(-c2nc3c(c(SCC(=O)Nc4cccc(O)c4)n2)Cc2c(CO)cnc(C)c2O3)cc1	?	11µM*!	.	-35%	13%[57 µM]
O=C(CSc1nc2ccccc2c(=O)[nH]1)c1ccc(O)cc1O	2%	?	7%	-8%	15%
Cc1cccc2sc(NNC(=O)C3COc4ccccc4O3)nc12 (stereo not given)	-29%	18µM*	-5%	-32%	18%
CS/C(=N\S(=O)(=O)c1ccc(N)cc1)NS(=O)(=O)c1cccs1	-2%	?	5%	89µM*	14%
Cc1noc(C)c1CSCC(=O)Nc1cc(C(F)(F)F)ccc1N1CCCCC1	5%	40µM*	29%	14%	84%
CC(C)CCCC(C)C1CC(=O)C2=C3CCC4CC(O)CCC4(C)C3CCC21C (stereo not given)	.	2%[12.7 µM]	.	.	.
CC(C)(C)c1cn(-c2ccc(Cl)cc2)c(=S)[nH]1	-3%	2µM*	.	35µM*	4%
O=C(N/N=C/c1ccncc1)c1cc([N+](=O)[O-])cc([N+](=O)[O-])c1O	?	?	-10%	79µM*	24%
CCN(Cc1ccccc1)S(=O)(=O)c1ccc(C(=O)N(CCCN(C)C)c2nc3c(C)c(C)ccc3s2)cc1	10µM*	35µM*	-10%	?	-11%
CC(=O)Nc1ccc(NC(=O)COC(=O)c2c3c(nc4ccccc24)CCN(Cc2ccccc2)C3)cc1	-32%	50µM*	-11%	-31%[57.1 µM]	-25%
CCN1CCN(c2cc(C)c3cc(NC(=S)N4CCOCC4)ccc3n2)CC1	-25%	40µM*	.	-13%	11%[57 µM]
COc1cc(Sc2ccc(C)cc2)c(OC)cc1N	14µM*	3.5µM*	?	22µM*	28µM*
Cc1ccnc(NC(=O)Cn2c(=O)oc3ccccc32)c1	-18%	9%	.	-9%	23%
CCOC(=O)c1c(-c2cccc([N+](=O)[O-])c2)csc1N	50µM*	?	-6%	?	-24%
Oc1ccc(Br)cc1/C=N/N1CCN(Cc2cccc3ccccc23)CC1	-39%	.	-3%	?	-2%

Assay outcomes deposited in PubChem BioAssay by National Center for Advancing Translational Sciences (NCATS).
